Source: ChEMBL document CHEMBL4513149, “CO-ADD screening of MMV (CH) - MMV compounds” (2021)
Measured potencies and affinities stand elsewhere.

Assays:
Klebsiella pneumoniae = conditions: Concentration 20 uM; ASSAY_TEST Inhibition of Bacterial Growth; detection method Absorption (OD600); MEDIA CAMHB; plate type 384well; NBS; CORNING #3640; time 18 hr
Candida albicans = conditions: 20 µM
Cryptococcus neoformans = conditions: Concentration 20 uM; ASSAY_TEST Inhibition of Fungal Growth; detection method Resazurin; Absorption (OD600-OD570); plate type 384well; NBS; CORNING #3640

| SMILES | Inhibition (Klebsiella pneumoniae) [%] | Inhibition (Candida albicans) [%] | Inhibition (Cryptococcus neoformans) [%] |
| --- | --- | --- | --- |
| NCCC(O)C(=O)N[C@@H]1C[C@H](N)[C@@H](OC2O[C@H](CN)[C@@H](O)[C@H](O)[C@H]2O)[C@H](O)C1OC1O[C@H](CO)[C@@H](O)[C@H](N)[C@H]1O.O=S(=O)(O)O.O=S(=O)(O)O (stereo not given in full) | 11.78 | 2.46 | -2.57 |
| O=C(NCCc1c[nH]c2ccccc12)c1cc2ccccc2oc1=O | 9.33 | 4.19 | -9.92 |
| C[C@H](C(N)=O)N1CCCC[C@H]1c1ccc(OCc2cccc(F)c2)cc1 | 11.66 | 2.64 | -9.53 |
| O=C(NCc1ccoc1)N1CCN(Cc2ccc3c(c2)OCO3)CC1 | 7.21 | 2.46 | 10.58 |
| CCc1ccc(C(NCc2nc(N)nc(N(C)C)n2)C(C)C)cc1 (stereo not given) | -6.55 | 5.01 | -4.27 |
| CC(C)c1ncc(-c2ccncc2)c([C@H]2CC[C@H](CNC(=O)c3cccnc3)CC2)n1 | 18.24 | 1.5 | -3.68 |
| O=C(Nc1cccc(Cl)c1)c1cnc(N2CCN(c3ccncc3)CC2)c(Cl)c1 | 13.15 | 2.09 | -9.48 |
| Cc1cc2ccccc2n1CC(=O)N1CC(C(=O)N2CCCCC2)Oc2ccccc21 (stereo not given) | 14.31 | 4.16 | -5.34 |
| Cl.O=C(Nc1ccc(N2CCNCC2)nc1)c1oc(-c2ccccc2)nc1C(F)(F)F | 2.54 | 2.72 | -3.82 |
| CN1CCCC1CCO[C@](C)(c1ccccc1)c1ccc(Cl)cc1.O=C(O)/C=C/C(=O)O (stereo not given in full) | 21.77 | 1.54 | -7.21 |
| Cn1ncc2c(N3CCOCC3)nc(NCCc3c[nH]c4ccccc34)nc21 [TDR79432] | 9.02 | 4.1 | -8.59 |
| Cc1cc(C(=O)Nc2cnn(Cc3ccc(Cl)cc3Cl)c2)no1 | -11.81 | 11.5 | -4.75 |
| Cc1ncc(-c2ccnc(Nc3ccc(S(C)(=O)=O)cc3)n2)n1C(C)C [AZD-5438] | 16.86 | 6.64 | -6.72 |
| Cc1ccccc1CN1CCC(O)(c2ccc(Cl)c(C(F)(F)F)c2)CC1 | 11.69 | 3.22 | -6.41 |
| OCCc1ccc(Nc2nccc(-c3nnc4ccccn34)n2)cc1 | 15.28 | 3.06 | -9.75 |
| CS(=O)(=O)N1CCC(CCn2nc(Cc3cccc4ccccc34)c3c(N)ncnc32)CC1 | 2.11 | 3.38 | -7.27 |
| COc1cc(C(F)(F)F)nc2ccc(C)c(N)c12 | 11.25 | 6.41 | -9.66 |
| CCC(Sc1nc2ccccc2o1)C(=O)Nc1nccs1 (stereo not given) | 14.47 | 9.07 | -15.51 |
| O=[N+]([O-])c1cn2c(n1)OC[C@@H](OCc1ccc(OC(F)(F)F)cc1)C2 [PRETOMANID] | 14.31 | 4.06 | -5.11 |
| COC(=O)C1=C(C)NC(C)=C(C(=O)OC(C)C)C1c1cccc2nonc12 (stereo not given) [ISRADIPINE] | 6.29 | 4.19 | -10.15 |
| O=C1N(Cc2cc3ccccc3s2)CC2CN(Cc3ccccc3)CCN12 (stereo not given) | 2.73 | 2.62 | -4.73 |
| CCCS(=O)(=O)N1CCC(CO)(Cc2ccccc2C(F)(F)F)CC1 | 9.23 | 3.76 | -2.93 |

| SMILES | Inhibition (Klebsiella pneumoniae) [%] | Inhibition (Candida albicans) [%] | Inhibition (Cryptococcus neoformans) [%] |
| --- | --- | --- | --- |
| CC1=Nc2ccc(Cl)cc2C(c2ccccc2)N1CCNC(=O)CN(C)C (stereo not given) | 16.36 | 1.95 | 10.1 |
| O=C(CN1CCOCC1)Nc1ccc2ncnc(Nc3ccc(OCc4cccc(F)c4)c(Cl)c3)c2c1 | 11.31 | 5.94 | -1.06 |
| O=C(C(Cc1c[nH]c2ccccc12)NS(=O)(=O)c1ccc(Cl)cc1)N1CCCCC1 (stereo not given) | 4.11 | 2.45 | -6.5 |
| Cc1nn(C(=O)Nc2cccc(C(F)(F)F)c2)c(C)c1Sc1ncccn1 | 9.64 | 2.23 | -2.75 |
| CC(C)(C)n1nc(-c2ccccc2)c2c(N)ncnc21 | 1.67 | 1.46 | -15.8 |
| CS(=O)(=O)N1CCC(Cn2nc(Cc3cccc4ccccc34)c3c(N)ncnc32)CC1 | 11.77 | 2.39 | -6.98 |
| O=C(NC1=NCCS1)c1sc2cc(F)ccc2c1Cl | 1.67 | 8.69 | -16.39 |
| CCc1nc2ccccc2n1CC(O)COc1cc(C)ccc1Cl (stereo not given) | 3.05 | 1.23 | -20.36 |
| CNC1C(OC2C(OC3C(O)C(O)C(NC(=N)N)C(O)C3NC(=N)N)OC(C)C2(O)C=O)OC(CO)C(O)C1O.CNC1C(OC2C(OC3C(O)C(O)C(NC(=N)N)C(O)C3NC(=N)N)OC(C)C2(O)C=O)OC(CO)C(O)C1O.O=S(=O)(O)O.O=S(=O)(O)O.O=S(=O)(O)O (stereo not given) | -10.2 | 2.09 | -8.51 |
| O=C1[C@@H](Oc2ccccc2)[C@@H](c2ccc(Cl)cc2)N1CCn1cnc2c(NCc3ccccc3)ncnc21 | 2.13 | 33.5 | -6.99 |
| N=C(N)c1ccc(-c2cc(-c3ccccc3)on2)cc1 | 18.39 | 3.34 | -9.38 |
| Cl.O[C@@H](c1cc(C(F)(F)F)nc2c(C(F)(F)F)cccc12)[C@H]1CCCCN1 | -6.56 | 6.48 | 1.73 |
| Cc1noc(C)c1COc1cccc(C(=O)N=c2[nH]cccc2C)c1 | 14.67 | 1.92 | -9.25 |
| CC(=O)N(CCN(C(=O)c1ccc(F)cc1)c1ccccc1)c1ccccc1 | 8.37 | 4.16 | -8.06 |
| CNC(=O)c1cc(S(=O)(=O)N2CCN(c3ccccn3)CC2)cs1 | 10.77 | 2.91 | -8.81 |
| O=C(C1CCN(c2cc(-n3cccc3)ncn2)CC1)N1CCc2ccccc2C1 | -8.74 | 10 | 3.06 |
| CCC(C)NC(=O)c1ccc(NC(=O)C2(c3ccccc3)CCCC2)cc1 (stereo not given) | 1.96 | 3.52 | 9.11 |
| CN1CCC(c2cc(-c3ccncc3)c(-c3ccc(F)cc3)[nH]2)CC1 | 5.43 | 0.45 | 8.69 |
| CNC(=O)C1Cc2c([nH]c3cc(Cl)ccc23)C2(CCN(CCc3ccccc3)CC2)N1 (stereo not given) | 10.39 | 3.22 | -13.49 |
| CC(C)(C)c1cc(C(=O)N2CCN(c3nccnc3C#N)CC2)n(Cc2ccccc2)n1 | 14.9 | 6.36 | 1.25 |
| Cc1ccccc1C(=O)N1N=C(Nc2ccccc2)SC1(C)C | 6.87 | 4 | -7.29 |
| COCC(C)NC(=O)CSc1ncnc2sc(-c3ccccc3)cc12 (stereo not given) | 18.05 | 9.04 | 0.58 |

| SMILES | Inhibition (Klebsiella pneumoniae) [%] | Inhibition (Candida albicans) [%] | Inhibition (Cryptococcus neoformans) [%] |
| --- | --- | --- | --- |
| Cc1cc(Nc2ccncc2)n2nc(C)c(-c3ccccc3Cl)c2n1 | 15.32 | 1.91 | -9.03 |
| c1coc(CNc2nc(N3CCCCC3)nc3ccccc23)c1 | 7.9 | 4.06 | -16.26 |
| COc1ccc(-c2onc(C(F)(F)F)c2-c2ccc(Cl)cc2)c(O)c1 | 9.85 | 2.64 | 8.78 |
| C[C@H](C(N)=O)N1CCCC[C@@H]1c1ccc(OCc2cccc(F)c2)cc1 | 9.46 | 2.97 | -6.98 |
| CC1CCCN(C(=O)C(C)Nc2cc(Cl)ccc2N2CCOCC2)C1 (stereo not given) | 10.27 | 5.64 | -4.76 |
| Cl.Cn1ccnc1CNCCS(=O)(=O)c1cccc(Nc2ccc(-c3cccc(F)c3)cn2)c1 | 13.22 | 4.46 | -9.08 |
| COc1ccccc1CNC(=O)c1cc(C2CC2)nc2c1cnn2C(C)C | 8.65 | 6.8 | -9.25 |
| CC1(COc2ccc(N3CCC(Oc4ccc(OC(F)(F)F)cc4)CC3)cc2)Cn2cc([N+](=O)[O-])nc2O1 (stereo not given) | 19.71 | 20.4 | -2.75 |
| COc1cc(NC(=O)Cc2nn(C)c(=O)c3ccccc23)ccc1Cl | 12.64 | 6.72 | -0.85 |
| COc1ccc(Cl)cc1NC(=O)CN(C)C(=O)c1cnn(-c2ccccc2)n1 | 9.17 | 6.95 | -5.87 |
| COc1ccc(C(=N)N)cc1-c1cn(-c2ccc(C(=N)N)cc2)nn1.Cl.Cl | 8.73 | 3.44 | 4.63 |
| COc1ccc(-c2cc(NC(=O)c3ccc(F)cc3Cl)ccc2OC)cc1 | 14.44 | 5.2 | 8.48 |
| Nc1cccnc1Nc1ccc(Cl)cc1 | 2.25 | 1.73 | -10.6 |
| Nc1nccc2ccc(-c3ccc4nccn4c3)cc12 | 18.72 | 2.07 | -1.17 |
| Cc1nc(-c2cccc(NCc3ccccc3)c2)[nH]c1C | 18.74 | 2.98 | -12.15 |
| Brc1c(-c2ccc3c(c2)OCO3)nc2ncccn12 | 12.72 | 3.56 | -13.08 |
| Cc1cccc(Cn2ccc(NC(=O)c3ccc4c(c3)OCO4)n2)c1 | 15.15 | 6.79 | 3.81 |
| CC(=O)Nc1ccc(-c2noc(CC3CCCN(Cc4cccc(F)c4C)C3)n2)cc1 (stereo not given) | 14.96 | 3.14 | -9.66 |
| CC1CC1C(=O)NC1CCN(CC2(c3ccccc3)CCCCC2)CC1 (stereo not given) | 16.4 | 3.19 | -6.72 |
| Cc1ccc2[nH]c(C3CCCNC3)c(-c3ccncc3)c2c1.Cl.Cl (stereo not given) | -25.08 | 4.63 | 1.08 |
| COc1cc(C2=NCCN2)ccc1-n1cc(-c2cccc(C3=NCCN3)c2)nn1.O=CO.O=CO | 8.01 | 2.32 | 7.56 |
